The panel holds about 83,000 compounds, 20% with a hit somewhere; the sample as a whole holds those more often.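 Compound tested at a single concentration for 48 hours in 96-well plates; a percent growth value below 10 was scored as active.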 The source made the active and inactive calls.
system: ACHN renal; test: NCI-60 one-dose screen, 48 h (100 = growth as untreated, 0 = no growth, -100 = all killed); details: 10 µM unless noted
Method: Growth inhibition of the ACHN human tumor cell line is measured as a screen for anti-cancer activity. Cells are grown in 96 well plates and exposed to the test compound for 48 hours. Compounds are tested at a single concentration, which is 10^-5 M for most compounds. The reported endpoint is percent growth (GI% or GIPRCNT), where numbers from 0 - 100% represent growth inhibition, and numbers from -100% - 0 represent cell death. For example, a value of 40 represents 60% growth inhibition. A value of 0 means no net growth occurred over the course of the experiment. A value of -40 indicates 40% of cells at the beginning of the experiment died by the end of the experiment. A value of -100 means all cells are dead at the end of the experiment.
NCI-60 Human Tumor Cell Lines Screen was performed using the standard one-dose NCI protocol, which is described in more detail at https://dtp.cancer.gov/discovery_development/nci-60/default.htm.
Compounds with GIPRCNT values below 10 were considered active. Activity score was based on GIPRCNT using the following formula: […]
Score is 0 for GIPRCNT values of 100 or above, 50 for GIPRCNT values of 0, and 100 for GIPRCNT values of -100.

SMILES	growth
O=C(O)CCC(=O)c1ccc(C2CCCCCC2)cc1	97.1% (inactive)
O=C(NN1C(=O)CSC1c1ccc(Cl)cc1)c1[nH]c2ccc(F)cc2c1-c1ccccc1 (stereo not given)	43.8% (inactive)
Nc1cccc(Nc2cc(S(=O)(=O)O)c(N)c3c2C(=O)c2ccccc2C3=O)c1	96.3% (inactive)
O=C(Nc1nc2c(s1)CCc1c-2c(Br)n(Cc2ccccc2)c1Br)c1ccccc1	46.8% (inactive)
O=c1oc2ccc(-c3ccc(F)cc3F)cc2c(=O)n1-c1cccc(C(F)(F)F)c1	6.31% (active)
CCOC(=O)c1cc2c(n1Cc1cc(OC)c(OC)c(OC)c1)-c1oncc1CCC2	33.8% (inactive)
OC(c1ccccc1)c1nnc(SCc2ccccc2)n1Cc1ccccc1 (stereo not given)	86.9% (inactive)
Cc1ccc(C(=O)c2oc3ccc4c(C)cc(=O)oc4c3c2C)cc1	32.9% (inactive)
O=Cc1cc2ccccc2nc1Nc1nccs1	31.5% (inactive)
COc1ccc(N)c(-c2cc3c(c4c2[nH]c2ccc(OC)cc24)CCCC3)c1	89.4% (inactive)
S=C1CCCC(=S)N1	105% (inactive)
COc1cc(C2CC(c3ccc(Nc4nc(NCCO)nc(N5CCOCC5)n4)cc3)=NN2c2cc(Cl)cc(Cl)c2)cc(OC)c1OC (stereo not given)	47.6% (inactive)
COc1cc(OC)cc(N2C(=O)N(Cc3ccc(C(C)(C)C)cc3)c3ccccc3S2(=O)=O)c1	81.2% (inactive)
Cc1cccc2c(=O)c3c(sc12)c(NCCN)nc1ccccc13	-97.6% (active)
CC(=O)SC1CC(=O)C=C2CCC3C4CCC(=O)OC4(C)CCC3C21C (stereo not given)	106% (inactive)
CCCCCCCCCCOC(=O)c1ccccc1C(=O)OCCCC	109% (inactive)
O=C1c2ccc3c4c(ccc(c24)C(=O)N1CCCCO)C(=O)N(CCCCO)C3=O	43.9% (inactive)
NC1C(N)C(N)C1N (stereo not given)	96.8% (inactive)
COc1cc(C(=O)Nc2ccc(-c3nc4ccccc4[nH]3)cc2)cc(OC)c1OC	61.9% (inactive)
CC(=O)c1ccc2oc(=O)n(Cc3ccc(C#N)cc3)c(=O)c2c1	104% (inactive)

SMILES	growth
O=c1oc2ccc(Br)cc2c(=O)n1-c1ccc(Br)cc1F	-6.06% (active)
C#CCn1cc(C=C2C(=O)NC(=O)NC2=O)c2cc(Cl)ccc21	97.4% (inactive)
Cc1cccc(NC(=O)c2sc3nc4c(cc3c2N)CCCC4)c1C	41.3% (inactive)
Cc1ccc(F)cc1NC(=O)c1cc(Cl)ccc1Nc1ccccc1	42.3% (inactive)
O=C(Nc1ccc(I)cc1F)c1cc(Cl)ccc1O	6.15% (active)
COc1ccc(-c2cc(=O)c3c(OC)c4ccoc4c(/C=C/C=O)c3o2)cc1	75.4% (inactive)
CCCCCCc1cc2cc(-c3csc(/C=C/c4ccccc4)n3)c(=O)oc2cc1O	41.6% (inactive)
O=c1oc2ccc(Cl)cc2c(=O)n1-c1cc(C(F)(F)F)cc(C(F)(F)F)c1	3.99% (active)
c1ccc(CNc2nc(Nc3ccccc3)nc3ccccc23)cc1	33.7% (inactive)
COC(=O)c1ccc(NC(=O)CSc2nc3ccccc3c(=O)n2-c2ccccc2)cc1	103% (inactive)
COc1cc(NC(=O)CCSc2nc3ccccc3c(=O)n2CCc2ccccn2)cc(OC)c1OC	91% (inactive)
CCCCOCc1cc(CN2CCN(C)CC2)c(O)c2ncccc12	27.9% (inactive)
O=C(CCN1C(=O)c2ccccc2C1=O)Nc1ccc(Cl)cc1	82.2% (inactive)
COc1ccccc1C(=O)O/N=C(\N)Cc1cccc2ccccc12	86.5% (inactive)
O=C(Nc1ccc(Cl)cc1F)c1cc(F)ccc1O	3.61% (active)
O=c1cc(-c2ccccc2)oc2cc(OCc3cn(Cc4ccc(F)cc4)nn3)cc(OCc3cn(Cc4ccc(F)cc4)nn3)c12	7.3% (active)
O=C(CSc1ccc2nnc(-c3cccc(F)c3)n2n1)Nc1ccc2c(c1)OCO2	87.9% (inactive)
COC(=O)[C@H](NC(=O)C1(C)CCC[C@]2(C)[C@H]3C[C@H]4C(C(C)C)=C[C@]3(CC[C@@H]12)[C@@H]1C(=O)CCC(=O)[C@@H]14)C(C)C (stereo not given in full)	100% (inactive)
Cc1cccc2c(=O)c3c(sc12)c(N1CCNCC1)nc1ccccc13	46% (inactive)
O=C(c1nc2ccccc2[nH]1)C1[C@@H](c2cccc(O)c2)C2CC3CCCCC3N2[C@@]12C(=O)Nc1cc(Cl)ccc12 (stereo not given in full)	30.4% (inactive)
